# Screening results as filed in PubChem.
# The list is not random: actives were taken first. Their share in the collection is about 3.5%.
# GPR151 ag – activates the human receptor GPR151 | actives 1% (n = 650,000) | activation, % at 11.2 µM | PathHunter beta-arrestin GPR151 cells, luminescence; in the data active = activation above about 4.9%
# Target sequence (Q8TDV0 whole entry, looked up): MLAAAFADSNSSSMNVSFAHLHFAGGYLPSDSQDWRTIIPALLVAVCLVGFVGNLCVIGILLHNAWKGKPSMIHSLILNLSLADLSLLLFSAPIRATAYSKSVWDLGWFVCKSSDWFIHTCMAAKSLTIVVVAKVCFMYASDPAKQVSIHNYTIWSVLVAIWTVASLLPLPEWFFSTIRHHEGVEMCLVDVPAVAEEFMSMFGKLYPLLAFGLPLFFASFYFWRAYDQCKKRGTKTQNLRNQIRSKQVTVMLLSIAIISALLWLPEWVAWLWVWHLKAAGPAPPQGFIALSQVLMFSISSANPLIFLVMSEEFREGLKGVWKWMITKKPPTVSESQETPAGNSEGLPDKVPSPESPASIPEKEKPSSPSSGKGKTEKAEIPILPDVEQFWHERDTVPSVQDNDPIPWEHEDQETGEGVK
# FBW7 act – activators of human E3 ligase FBW7; Q969H0; AlphaScreen FBW7–phospho-cyclin E peptide binding, activator screen; normalized activity (activation), % at 26.1 µM; actives 0.13% (n = 650,000); in the data active = normalized activity above about 1.9%;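 note: purified mutant Fbw7 with reduced substrate affinity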
# TEAD-YAP inh – TEAD-YAP interaction inhibition; HEK-TIYL cells, TEAD-Gal4/YAP UAS-luciferase luminescence; inhibition, % at 9.12 µM; actives 1.4% (n = 640,000); in the data active = inhibition above about 32%
# MITF primary – blocks human microphthalmia-associated transcription factor; inhibition, % at 2.6 µM; AlphaScreen MITF homodimerization, bead proximity signal; O75030; actives 0.91% (n = 650,000); in the data active = inhibition above about 50%
# GPR151 confirm – human GPR151 activation, confirmation screen; shares compounds with GPR151 ag; GPR151 PathHunter beta-arrestin cells, luminescence, 90 min; % of EA-reagent control over plate median; activation, % at 11.2 µM; 6,700 tested, under 10 active; AID 1508609;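 active = mean percent activation across replicates above the confirmation screen cutoff of 4.91%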
# GPR119 ag – activates human GPR119 in a GPR151 counter-screen; activation, % at 11.2 µM; shares compounds with GPR151 ag; GPR119 PathHunter beta-arrestin cells, luminescence, 90 min; 0 = compound-well median, 100 = enzyme-acceptor control; actives 0.3% (n = 6,700);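 active = mean percent activation in the counterscreen above 29.09%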;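 note: counterscreen on off-target GPR119 to flag nonselective hits from the GPR151 activator screen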
# Hits are given with their value; 0 = inactive; - = not tested or not shown; ! = not active in a repeat.
SMILES,GPR151 ag,FBW7 act,TEAD-YAP inh,MITF primary,GPR151 confirm,GPR119 ag
Cc1cc(=O)oc2c1ccc1oc(C(=O)c3ccc(Cl)cc3)c(C)c12,5.7,0,0,0,0,0
CC(C)n1c(Nc2ccc(-n3ccnc3)cc2)nc2c(Nc3ccc(N4CCOCC4)cc3)ncnc21,0,0,0,0,-,-
CC1=C(C(=O)Nc2ccc(Br)cn2)C(c2ccc(N(C)C)cc2)C2=C(CC(C)(C)CC2=O)N1 (centres undefined),0,0,0,0,-,-
CN1CCN(/N=C/C2=C(O)CC(C)(C)CC2=O)CC1,8.4,0,0,0,0,0
O=C(O)c1ccc2c(c1)C1C=CCC1C(C(=O)O)N2 (centres undefined),0,0,0,0,-,-
CC1CCc2c(sc3ncnc(NCCC(=O)O)c23)C1 (centres undefined),0,0,0,0,-,-
CCCCCCNC(=O)c1ccccc1I,0,0,0,0,-,-
COc1ccc(N(CC(=O)NC2CCCC2)S(C)(=O)=O)c(OC)c1,0,0,0,0,-,-
O=C(Cc1cccc2c(S(=O)O)cccc12)NC(c1ccccc1)c1ccccc1,6.8,0,0,0,0,0
COC(=O)c1ccccc1NC(=O)CN(c1ccc(Cl)c(Cl)c1)S(C)(=O)=O,0,0,0,0,-,-
C=CCn1c(N)c(C(=O)NCCc2ccc(OC)c(OC)c2)c2nc3ccccc3nc21,14,0,0,0,0,0
O=C1CC(C(=O)Nc2ccccc2Cl)c2ccccc21 (centres undefined),9.4,0,0,0,0,0
COc1ccc(-c2nnc(SCC(=O)N3c4ccccc4CC3C)o2)cc1 (centres undefined),5.8,0,0,0,0,0
Fc1ccc(OCc2nn3c(-c4ccncc4)nnc3s2)cc1,6.1,0,0,0,0,0
O=C(Oc1ccc(OC(=O)c2ccco2)c(Cl)c1)c1ccco1,0,0,0,0,-,-
C#CCOC(=O)C(Cc1ccc(F)cc1)NC(=O)c1ccccc1 (centres undefined),0,0,0,0,-,-
CCC(=O)Nc1ccc2oc(-c3cccc(I)c3)nc2c1,0,0,0,0,-,-
COc1cccc(-c2n[nH]c(=S)n2Cc2ccco2)c1OC,9.1,0,0,0,0,0
O=C(Nc1ccc2oc(=O)ccc2c1)c1ccc([N+](=O)[O-])cc1Cl,9.0,0,0,0,0,0
Ic1ccc(-c2ncc3ccccn23)cc1,0,0,0,0,-,-
COc1ccc(CCNc2cc(C)nc(NC3CCC(O)CC3)n2)cc1 (centres undefined),6.8,0,0,0,0,0
c1ccc(-c2nc(NC3CC3)cc(-c3ccncc3)n2)nc1,0,0,0,0,-,-
CC1Oc2ccccc2C=C1C1/C(=C(\O)c2ccccc2)C(=O)C(=O)N1CCCN(C)C (centres undefined),12,0,0,0,0,0
O=C(NCC(=O)N1CCN(c2ccccc2)CC1)c1c(F)cccc1F,6.0,0,0,0,0,0
Cc1nc(N2CCOCC2)c2c(C)c(C(=O)Nc3cccc(C(F)(F)F)c3)sc2n1,5.8,0,0,0,0,0
SMILES,GPR151 ag,FBW7 act,TEAD-YAP inh,MITF primary,GPR151 confirm,GPR119 ag
O=C(O)c1ccc2nc(N3CCCCC3)sc2c1,0,0,0,0,-,-
COc1ccc(CCNc2nc(NCCCN3CCCC3=O)nc3c2ncn3-c2ccsc2)cc1,0,0,0,0,-,-
Cn1cc(CN2CCOc3ccc(CN4CCC(OCc5ccccc5)CC4)cc3C2)cn1,0,0,0,0,-,-
COC(=O)c1ccc(/C=C/C(=O)c2ccc3c(c2)OCCO3)cc1,0,0,0,0,-,-
COc1ccc(N=c2scc(-c3ccccc3)n2CCO)cc1,0,0,0,0,-,-
COc1ccc2nc(N3CCN(C(=O)C4CCCN4S(C)(=O)=O)CC3)sc2c1 (centres undefined),0,0,0,0,-,-
Cc1ccc(C(=O)NCc2cccnc2)c(NCc2cccnc2)n1,0,0,0,0,-,-
Cc1ccc(Nc2nc3nonc3n3nnnc23)cc1C,0,0,0,0,-,-
COc1ccc(Cl)cc1C(=O)Nc1ccc(-c2nc3cccnc3s2)cc1,0,0,0,0,-,-
CCC(=O)N1CCc2nc3ccccn3c(=O)c2C1,0,0,0,0,-,-
O=C(CSc1nc(Nc2ccc(F)c(F)c2)c2ccccc2n1)c1ccc(F)cc1,5.1,0,0,0,0,0
CCOC(=O)c1[nH]c(C=O)c(Br)c1C,0,0,0,0,-,-
CCN(CC)c1n[nH]c(-c2cccc(Cl)c2)n1,5.3,0,0,0,0,0
CCOC(=O)C1(CCCc2ccccc2)CCN(C(=O)CSc2ncccn2)CC1,0,0,0,0,-,-
CC(=O)c1ccc2ccccc2c1OC(=O)c1ccc(Br)o1,6.3,0,0,0,0,0
C=CCN(CC=C)C(=O)c1c(-c2c(Cl)cccc2Cl)noc1C,0,0,0,0,-,-
N/C(=N\OC(=O)c1ccncc1)c1cccnc1,5.8,0,0,0,0,0
Cc1sc2nc(C3CC3)n(C3CCN(C(=O)c4ccccn4)CC3)c(=O)c2c1C,6.5,0,0,0,0,0
COC(=O)C1=C(C)N=c2s/c(=C\c3c(F)cccc3Cl)c(=O)n2C1c1ccccc1 (centres undefined),5.3,0,0,0,0,0
COCCNC(=O)[C@@H]1C[C@H](NCc2ccccc2Cl)CN1C1Cc2ccccc2C1,6.4,0,0,0,0,0
COc1ccccc1NC(=O)CC(O)(C(F)(F)F)C(F)(F)F,5.8,0,0,0,0,0
CCOc1ccc(-c2n[nH]c(C)c2Oc2ccc(F)cc2)c(O)c1,4.9,0,0,0,0,0
N#CCCN1CCCC2(C1)c1[nH]c3ccccc3c1CCN2C=O (centres undefined),0,0,0,0,-,-
CSC(=N)N,11!,0,0,0,0,0
COc1cccc(CN2CCc3ccccc3C2)c1,0,0,0,0,-,-
SMILES,GPR151 ag,FBW7 act,TEAD-YAP inh,MITF primary,GPR151 confirm,GPR119 ag
O=C1CN(C(=O)COC(=O)c2ccc([N+](=O)[O-])o2)c2ccccc2N1,0,0,0,0,-,-
Cc1cccc(C(=O)NNC(=O)C2CCCO2)c1 (centres undefined),7.3,0,0,0,0,0
CCCCN1/C(=C/c2ccc3ccccc3[n+]2CC)Sc2cc(NC(C)=O)ccc21,0,0,0,0,-,-
Cc1ccc(Nc2nnc(SCC(=O)N3CCOCC3)s2)cc1,0,0,0,0,-,-
COc1ccc(C(=O)Nn2c(C3CC3)nc3cc(OC)c(OC)cc3c2=O)c(OC)c1,5.9,0,0,0,0,0
Nc1ccc(-c2ccc(N)cc2C(F)(F)F)c(C(F)(F)F)c1,5.6,0,0,0,0,0
CCOC(=O)N1CCN(C(=O)CN2C(=O)CC(C)(C)S(=O)(=O)c3ccccc32)CC1,5.9,0,0,0,0,0
Nc1cc(N)nc(SCCOc2ccc(Br)cc2)n1,0,0,0,0,-,-
